PubChem BioAssay (EPA / NIEHS)
Records with an inconclusive call do not appear. Active and inactive are the calls of the source. Rule for the calls, unless noted: active = hit-call score of the fitted dose curve at least 0.9, where 1 is the maximum; inconclusive = response in the unintended direction; inactive = score below 0.9.

Experiments:
[1] = ATG_TCF_b_cat_CIS: Attagene CIS-FACTORIAL HepG2 Assay for human T-Cell-Factor with beta-catenin (TCF/b-cat) (AID 2282965; active = hit-call score of the fitted dose curve at least 0.9, where 1 is the maximum; inactive = score below 0.9); conditions: HepG2 TCF/beta-catenin cis-reporter transcription, actives raise or lower the signal
Procedure, shortened: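 Endogenous transcription factor activity is captured through cis-promoter reporter constructs transiently introduced into human HepG2 liver cells. Induced reporter mRNA is measured after 24 h and fitted bidirectionally relative to DMSO.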

[2] = ATG_TAL_CIS: Attagene CIS-FACTORIAL HepG2 Assay for human TAL Basal Promoter (AID 2282966; active = hit-call score of the fitted dose curve at least 0.9, where 1 is the maximum; inactive = score below 0.9;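 note: background control endpoint measuring basal TAL promoter reporter mRNA not a specific factor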); conditions: HepG2 Attagene cis-factorial TAL promoter reporter; actives raise or lower the signal
Procedure, shortened: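 Human hepatoma HepG2 cells, transfected with promoter-regulated reporter units, were treated 24 h. Reporter transcript levels, measured through RT-PCR and capillary electrophoresis, were fitted for gain or loss relative to DMSO.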

[3] = ATG_TGFb_CIS: Attagene CIS-FACTORIAL HepG2 Assay for human Transforming Growth Factor (TGF) (AID 2282967; active = hit-call score of the fitted dose curve at least 0.9, where 1 is the maximum; inactive = score below 0.9); conditions: HepG2 Attagene CIS TGFb reporter, mRNA transcription; actives raise or lower the signal
Procedure, shortened: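 Readout: fluorescently labeled reporter cDNA fragments resolved by capillary electrophoresis after RT-PCR. Transfected HepG2 cells dosed for 24 h; endogenous TF activity at TGFB1-linked cis element; gain or loss fitted relative to DMSO.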

[4] = ATG_VDRE_CIS: Attagene CIS-FACTORIAL HepG2 Assay for human Vitamin D Receptor Element (VDRE) (AID 2282968; active = hit-call score of the fitted dose curve at least 0.9, where 1 is the maximum; inactive = score below 0.9); conditions: HepG2 VDRE cis-reporter transcription, actives raise or lower the signal
Procedure, shortened: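 Readout is VDRE-driven reporter mRNA reflecting endogenous factor activity in human HepG2 cells, sampled 24 h post-dose. Quantification used labelled RT-PCR products separated by capillary electrophoresis; bidirectional analysis relative to DMSO.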

[5] = target: Estrogen receptor (Homo sapiens) (UniProt P03372); assay: ATG_ERa_TRANS: Attagene TRANS-FACTORIAL HepG2 Assay for human Estrogen Receptor alpha (ERa) (AID 2282970); conditions: HepG2 Attagene TRANS ERa GAL4 reporter, mRNA
Procedure, shortened: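 Signal derives from fluorescence of labelled reporter PCR fragments separated by capillary electrophoresis. HepG2 cells transiently carrying multiple GAL4-UAS reporter units were treated 24 hours, and induction above DMSO baseline was fitted as activity.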

[6] = target: X-box-binding protein 1 (Homo sapiens) (UniProt P17861); assay: ATG_Xbp1_CIS: Attagene CIS-FACTORIAL HepG2 Assay for human X-box Binding Protein 1 (XBP1) (AID 2282972; active = hit-call score of the fitted dose curve at least 0.9, where 1 is the maximum; inactive = score below 0.9); conditions: HepG2 XBP1 cis-element reporter, Attagene multiplex; actives raise or lower the signal
Procedure, shortened: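 Changes in reporter transcript abundance, read by RT-PCR and capillary electrophoresis, reflect endogenous transcription factor activity. Transfected HepG2 cells received compound for 24 hours; DMSO defined baseline for bidirectional analysis.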

[7] = ATG_M_19_TRANS: Attagene TRANS-FACTORIAL HepG2 Assay for M19 Transcription Factor (Internal Marker) (AID 2282974); conditions: HepG2 Attagene TRANS-FACTORIAL M19 internal marker reporter
Procedure, shortened: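 Background-control readout: after 24 h chemical exposure of transfected HepG2 carrying GAL4-driven reporter units, RNA was reverse-transcribed, amplified, fluorescently labeled and sized by capillary electrophoresis; gain-of-signal fit against DMSO.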

[8] = ATG_GAL4_TRANS: Attagene TRANS-FACTORIAL HepG2 Assay for GAL4 (Internal Marker) (AID 2282976); conditions: HepG2 Attagene TRANS GAL4 internal marker reporter
Procedure, shortened: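 Liver HepG2 line bearing multiplexed GAL4-UAS reporter constructs; 24 h chemical treatment. Transcripts were quantified as fluorescent fragments on capillary electrophoresis after RT-PCR and HpaI cut, with activity fitted upward from DMSO.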

[9] = target: Oxysterols receptor LXR-alpha (Homo sapiens) (UniProt Q13133); assay: ATG_LXRa_TRANS: Attagene TRANS-FACTORIAL HepG2 Assay for human Liver X Receptor alpha (LXRa) (AID 2282980); conditions: HepG2 Attagene TRANS reporter, LXRa transactivation
Procedure, shortened: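 In this multiplexed TRANS system, compounds act on HepG2 cells carrying GAL4-UAS reporter units and a receptor-GAL4 fusion for 24 h. Induced reporter RNA is amplified, fluorescently labelled and sized by capillary electrophoresis, with DMSO as baseline.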

[10] = target: Hepatocyte nuclear factor 4-alpha (Homo sapiens) (UniProt P41235); assay: ATG_HNF4a_TRANS: Attagene TRANS-FACTORIAL HepG2 Assay for human Hepatocyte Nuclear Factor 4 alpha (HNF4a) (AID 2282982); conditions: HepG2 HNF4a transactivation reporter, mRNA readout
Procedure, shortened: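 Activity of an exogenous HNF4a–Gal4 fusion scored as induced GAL4-UAS reporter transcripts after 24 h chemical exposure of transfected human HepG2 cells. Read-out via RT-PCR with 6-FAM labelling and capillary electrophoresis; rise over DMSO baseline.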

[11] = target: Nuclear receptor subfamily 4 group A member 2 (Homo sapiens) (UniProt P43354); assay: ATG_NURR1_TRANS: Attagene TRANS-FACTORIAL HepG2 Assay for human Nuclear Receptor Related Protein 1 (NURR1) (AID 2282985); conditions: HepG2 Attagene TRANS reporter, mRNA readout
Procedure, shortened: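 Reporter transcript induction, measured by RT-PCR with fluorescent labelling, HpaI digestion and capillary electrophoresis, after 24 hr dosing of human HepG2 cells transiently expressing an exogenous NR-Gal4 fusion with GAL4-UAS-driven reporters; DMSO as baseline.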

[12] = target: Bile acid receptor (Homo sapiens) (UniProt Q96RI1); assay: ATG_FXR_TRANS: Attagene TRANS-FACTORIAL HepG2 Assay for Farnesoid X Receptor (FXR) (AID 2282979); conditions: HepG2 Attagene TRANS FXR-GAL4 reporter transcription;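 note: hits raise reporter mRNA above DMSO so AC50 marks FXR activation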
Procedure, shortened: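 After 24 h chemical treatment of transfected HepG2 cells, GAL4-UAS reporter transcripts driven by an exogenous FXR-GAL4 fusion were measured by RT-PCR and capillary electrophoresis. Increases over DMSO were fitted.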

[13] = ATG_M_32_TRANS: Attagene TRANS-FACTORIAL HepG2 Assay for M32 Transcription Factor (Internal Marker) (AID 2282984); conditions: HepG2 Attagene TRANS M32 internal marker reporter
Procedure, shortened: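 Internal background reporter in transfected HepG2: after 24 h chemical exposure, RNA reverse-transcribed, reporter cDNA amplified, fluorescently labelled and HpaI-cut, then sized by capillary electrophoresis. Gain of signal fitted against DMSO control.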

[14] = target: Transcriptional activator Myb (Homo sapiens) (UniProt P10242); assay: ATG_Myb_CIS: Attagene CIS-FACTORIAL HepG2 Assay for human Myeloblastosis (Myb) Proto-Oncogene Transcription Factor (AID 2282986; active = hit-call score of the fitted dose curve at least 0.9, where 1 is the maximum; inactive = score below 0.9); conditions: HepG2 Attagene CIS-FACTORIAL Myb reporter transcription; actives raise or lower the signal
Procedure, shortened: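 Reporter mRNA is quantified by RT-PCR and capillary electrophoresis 24 h after dosing HepG2 cells transfected with cis-regulated reporter units, which track endogenous transcription factor activity. Gain and loss of signal are fitted versus DMSO baseline.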

[15] = target: Glucocorticoid receptor (Homo sapiens) (UniProt P04150); assay: ATG_GR_TRANS: Attagene TRANS-FACTORIAL HepG2 Assay for human Glucocorticoid Receptor (GR) (AID 2282978); conditions: HepG2 Attagene TRANS GR reporter, mRNA transcription;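 note: activators score as hits since higher reporter transcript over DMSO is fitted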
Procedure, shortened: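 Readout is reporter transcript from a chimeric GR-Gal4 acting on GAL4-UAS in transfected human HepG2 liver cells after 24 h exposure, quantified by RT-PCR and capillary electrophoresis. Activation fitted upward against DMSO.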

[16] = target: Oxysterols receptor LXR-beta (Homo sapiens) (UniProt P55055); assay: ATG_LXRb_TRANS: Attagene TRANS-FACTORIAL HepG2 Assay for human Liver X Receptor beta (LXRb) (AID 2282981); conditions: HepG2 Attagene TRANS GAL4-LXRb reporter, mRNA
Procedure, shortened: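 After 24 h chemical treatment of transfected HepG2 cells carrying exogenous NR-Gal4 chimeras, reporter mRNA was quantified by fluorescent RT-PCR and capillary electrophoresis; activity taken as increase over DMSO controls.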

[17] = ATG_M_06_TRANS: Attagene TRANS-FACTORIAL HepG2 Assay for M06 Transcription Factor (Internal Marker) (AID 2282983); conditions: HepG2 Attagene TRANS M06 internal marker reporter
Procedure, shortened: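 Multi-reporter-transfected HepG2, 24 h treatment; reporter transcripts quantified via RT-PCR, primer-extension labelling and CE. DMSO-normalized gain-of-signal fit.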

[18] = target: Steroid hormone receptor ERR1 (Homo sapiens) (UniProt P11474); assay: ATG_ERRa_TRANS: Attagene TRANS-FACTORIAL HepG2 Assay for human Estrogen-Related Receptor alpha (ERRa) (AID 2282971); conditions: HepG2 Attagene TRANS reporter, ERRa transactivation
Procedure, shortened: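 Signal gain relative to DMSO for an ERRa-Gal4 chimeric receptor, read as reporter mRNA by RT-PCR/capillary electrophoresis. Human HepG2 liver cells, transient multiplex reporter transfection, 24 h chemical exposure.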

X-box-binding protein 1 (Homo sapiens), sequence (P17861 whole entry, looked up): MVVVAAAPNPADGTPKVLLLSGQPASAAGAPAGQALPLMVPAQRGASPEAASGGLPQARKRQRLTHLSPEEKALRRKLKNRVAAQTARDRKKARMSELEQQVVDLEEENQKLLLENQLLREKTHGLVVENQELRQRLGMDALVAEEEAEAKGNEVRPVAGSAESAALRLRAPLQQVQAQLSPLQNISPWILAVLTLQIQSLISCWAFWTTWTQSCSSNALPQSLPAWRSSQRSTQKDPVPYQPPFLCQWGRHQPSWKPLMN
Hepatocyte nuclear factor 4-alpha (Homo sapiens), sequence (P41235 whole entry, looked up, the tested form may be a part): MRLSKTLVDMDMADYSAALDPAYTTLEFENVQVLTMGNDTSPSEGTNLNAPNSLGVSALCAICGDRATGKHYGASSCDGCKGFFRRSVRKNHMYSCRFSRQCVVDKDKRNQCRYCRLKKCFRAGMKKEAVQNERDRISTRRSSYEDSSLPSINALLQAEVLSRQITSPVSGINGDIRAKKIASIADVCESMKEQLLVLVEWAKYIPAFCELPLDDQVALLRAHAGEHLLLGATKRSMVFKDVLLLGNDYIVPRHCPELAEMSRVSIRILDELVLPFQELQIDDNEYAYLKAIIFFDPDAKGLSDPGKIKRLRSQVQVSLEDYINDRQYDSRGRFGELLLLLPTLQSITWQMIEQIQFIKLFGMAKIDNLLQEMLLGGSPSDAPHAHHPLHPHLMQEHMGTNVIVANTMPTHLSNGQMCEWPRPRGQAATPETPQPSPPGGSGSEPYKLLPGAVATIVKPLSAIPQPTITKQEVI
Glucocorticoid receptor (Homo sapiens), sequence (P04150 whole entry, looked up, the tested form may be a part): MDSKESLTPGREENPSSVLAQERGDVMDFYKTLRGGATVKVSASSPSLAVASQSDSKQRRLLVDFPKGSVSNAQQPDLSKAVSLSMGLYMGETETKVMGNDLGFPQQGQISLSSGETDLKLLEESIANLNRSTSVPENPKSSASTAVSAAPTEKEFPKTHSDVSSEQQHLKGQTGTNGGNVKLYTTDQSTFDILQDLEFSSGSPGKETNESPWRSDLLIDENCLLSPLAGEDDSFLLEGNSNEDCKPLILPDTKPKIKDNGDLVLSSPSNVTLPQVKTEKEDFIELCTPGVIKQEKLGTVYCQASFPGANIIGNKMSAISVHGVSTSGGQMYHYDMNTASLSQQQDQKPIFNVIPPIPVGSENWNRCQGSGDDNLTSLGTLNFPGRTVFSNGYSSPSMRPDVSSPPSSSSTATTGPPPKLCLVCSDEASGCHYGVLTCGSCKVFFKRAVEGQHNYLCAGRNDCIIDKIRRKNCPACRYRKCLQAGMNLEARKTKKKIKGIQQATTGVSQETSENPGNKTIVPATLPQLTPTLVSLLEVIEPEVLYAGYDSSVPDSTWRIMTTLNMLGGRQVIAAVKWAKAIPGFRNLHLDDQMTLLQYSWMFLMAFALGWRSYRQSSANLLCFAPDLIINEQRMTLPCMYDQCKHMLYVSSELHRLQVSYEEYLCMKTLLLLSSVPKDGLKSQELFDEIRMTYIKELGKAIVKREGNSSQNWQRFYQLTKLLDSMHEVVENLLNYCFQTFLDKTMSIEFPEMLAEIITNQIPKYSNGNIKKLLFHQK
Oxysterols receptor LXR-alpha (Homo sapiens), sequence (Q13133 whole entry, looked up, the tested form may be a part): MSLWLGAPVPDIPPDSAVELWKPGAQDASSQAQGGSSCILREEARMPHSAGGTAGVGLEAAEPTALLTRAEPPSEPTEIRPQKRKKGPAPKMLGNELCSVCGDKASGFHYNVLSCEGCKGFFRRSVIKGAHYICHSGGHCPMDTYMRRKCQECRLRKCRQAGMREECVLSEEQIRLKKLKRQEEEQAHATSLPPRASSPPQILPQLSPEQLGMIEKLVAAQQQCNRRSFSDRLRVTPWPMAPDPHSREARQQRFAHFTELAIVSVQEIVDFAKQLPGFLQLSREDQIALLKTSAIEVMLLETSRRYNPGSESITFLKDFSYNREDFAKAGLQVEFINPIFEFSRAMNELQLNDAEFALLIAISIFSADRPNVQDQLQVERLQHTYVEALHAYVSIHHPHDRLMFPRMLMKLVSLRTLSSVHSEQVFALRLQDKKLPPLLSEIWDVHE
Bile acid receptor (Homo sapiens), sequence (Q96RI1 whole entry, looked up, the tested form may be a part): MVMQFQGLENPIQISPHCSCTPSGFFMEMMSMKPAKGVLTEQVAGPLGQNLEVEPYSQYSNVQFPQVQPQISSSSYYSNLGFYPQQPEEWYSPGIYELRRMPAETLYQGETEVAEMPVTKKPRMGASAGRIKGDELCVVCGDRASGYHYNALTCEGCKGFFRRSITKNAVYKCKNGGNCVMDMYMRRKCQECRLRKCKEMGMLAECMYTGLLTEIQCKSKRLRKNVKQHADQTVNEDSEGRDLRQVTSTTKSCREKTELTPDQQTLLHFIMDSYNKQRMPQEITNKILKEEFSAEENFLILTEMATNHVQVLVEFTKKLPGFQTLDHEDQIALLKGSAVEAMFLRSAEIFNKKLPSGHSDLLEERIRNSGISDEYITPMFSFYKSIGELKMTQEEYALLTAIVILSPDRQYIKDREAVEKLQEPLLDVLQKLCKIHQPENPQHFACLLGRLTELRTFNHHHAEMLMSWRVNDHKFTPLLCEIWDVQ
Nuclear receptor subfamily 4 group A member 2 (Homo sapiens), sequence (P43354 whole entry, looked up, the tested form may be a part): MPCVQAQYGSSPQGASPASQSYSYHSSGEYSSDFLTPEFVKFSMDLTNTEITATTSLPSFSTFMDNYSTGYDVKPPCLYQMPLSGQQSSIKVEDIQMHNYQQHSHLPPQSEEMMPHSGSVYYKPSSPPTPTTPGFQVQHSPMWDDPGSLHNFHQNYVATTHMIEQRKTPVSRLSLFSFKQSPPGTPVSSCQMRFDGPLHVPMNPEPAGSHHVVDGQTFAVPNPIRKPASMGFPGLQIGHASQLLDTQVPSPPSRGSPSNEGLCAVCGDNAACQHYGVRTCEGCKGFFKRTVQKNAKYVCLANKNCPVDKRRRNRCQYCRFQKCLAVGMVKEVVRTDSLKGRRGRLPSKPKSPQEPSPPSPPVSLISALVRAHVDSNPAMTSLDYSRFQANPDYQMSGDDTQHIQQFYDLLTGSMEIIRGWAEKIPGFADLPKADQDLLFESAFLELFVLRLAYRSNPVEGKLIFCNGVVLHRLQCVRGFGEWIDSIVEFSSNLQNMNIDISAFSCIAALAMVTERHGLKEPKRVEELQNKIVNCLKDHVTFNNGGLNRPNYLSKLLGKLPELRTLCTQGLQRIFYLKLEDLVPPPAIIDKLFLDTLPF
Oxysterols receptor LXR-beta (Homo sapiens), sequence (P55055 whole entry, looked up, the tested form may be a part): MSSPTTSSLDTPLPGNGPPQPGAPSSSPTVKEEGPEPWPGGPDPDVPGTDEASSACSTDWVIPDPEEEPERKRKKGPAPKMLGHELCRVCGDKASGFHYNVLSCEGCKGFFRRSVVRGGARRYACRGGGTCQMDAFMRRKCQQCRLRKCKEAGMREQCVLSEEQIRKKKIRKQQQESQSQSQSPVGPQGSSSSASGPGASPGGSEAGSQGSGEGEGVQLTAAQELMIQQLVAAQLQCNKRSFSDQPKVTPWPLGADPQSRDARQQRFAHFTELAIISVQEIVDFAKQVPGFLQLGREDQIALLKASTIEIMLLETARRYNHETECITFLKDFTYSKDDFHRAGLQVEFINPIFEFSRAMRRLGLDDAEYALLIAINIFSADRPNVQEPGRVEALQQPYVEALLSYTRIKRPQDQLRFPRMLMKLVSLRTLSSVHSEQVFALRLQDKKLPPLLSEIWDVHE
Transcriptional activator Myb (Homo sapiens), sequence (P10242 whole entry, looked up): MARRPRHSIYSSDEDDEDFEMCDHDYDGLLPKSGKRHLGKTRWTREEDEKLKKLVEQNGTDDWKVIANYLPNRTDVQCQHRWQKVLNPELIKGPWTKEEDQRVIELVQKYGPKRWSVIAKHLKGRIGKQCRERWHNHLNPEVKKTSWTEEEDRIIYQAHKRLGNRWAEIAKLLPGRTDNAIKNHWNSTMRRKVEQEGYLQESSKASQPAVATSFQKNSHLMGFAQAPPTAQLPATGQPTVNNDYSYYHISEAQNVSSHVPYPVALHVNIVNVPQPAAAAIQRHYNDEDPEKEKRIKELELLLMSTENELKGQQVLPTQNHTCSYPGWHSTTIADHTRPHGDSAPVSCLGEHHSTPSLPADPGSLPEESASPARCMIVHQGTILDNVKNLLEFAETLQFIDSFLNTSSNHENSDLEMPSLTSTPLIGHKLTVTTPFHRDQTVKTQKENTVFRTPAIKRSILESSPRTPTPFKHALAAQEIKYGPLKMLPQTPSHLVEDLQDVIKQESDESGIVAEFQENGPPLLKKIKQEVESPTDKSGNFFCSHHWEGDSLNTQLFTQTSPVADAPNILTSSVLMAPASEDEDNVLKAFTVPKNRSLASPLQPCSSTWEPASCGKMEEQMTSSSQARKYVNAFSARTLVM
Estrogen receptor (Homo sapiens), sequence (P03372 whole entry, looked up, the tested form may be a part): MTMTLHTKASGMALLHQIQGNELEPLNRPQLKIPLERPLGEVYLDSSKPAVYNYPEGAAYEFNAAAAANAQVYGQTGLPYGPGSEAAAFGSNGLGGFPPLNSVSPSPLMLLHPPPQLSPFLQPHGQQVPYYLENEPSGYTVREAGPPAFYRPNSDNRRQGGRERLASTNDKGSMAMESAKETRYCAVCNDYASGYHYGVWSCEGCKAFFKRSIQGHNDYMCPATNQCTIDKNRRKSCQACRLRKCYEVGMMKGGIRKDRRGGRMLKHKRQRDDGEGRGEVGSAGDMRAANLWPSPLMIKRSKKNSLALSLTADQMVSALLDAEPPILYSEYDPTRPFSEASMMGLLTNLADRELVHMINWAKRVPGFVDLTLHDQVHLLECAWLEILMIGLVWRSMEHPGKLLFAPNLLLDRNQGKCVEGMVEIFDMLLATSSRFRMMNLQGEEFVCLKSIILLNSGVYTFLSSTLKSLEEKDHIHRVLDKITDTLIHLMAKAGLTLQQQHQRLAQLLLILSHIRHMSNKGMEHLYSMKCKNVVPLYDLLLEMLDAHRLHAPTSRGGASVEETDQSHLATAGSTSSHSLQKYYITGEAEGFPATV

COc1cc(O)c(C(=O)c2ccccc2)cc1S(=O)(=O)O
outcome [1]: inactive | outcome [2]: inactive | outcome [3]: inactive | outcome [4]: inactive | outcome [5]: inactive | outcome [6]: inactive | outcome [7]: inactive | outcome [8]: inactive | outcome [9]: inactive | outcome [10]: inactive | outcome [11]: inactive

CC(=O)/C=C/C1C(C)=CCCC1(C)C (centres undefined)
outcome [1]: inactive | outcome [2]: inactive | outcome [3]: inactive | AC50 [4]: 13.3 µM (active) | AC50 [5]: 24.2 µM (active) | outcome [6]: inactive | outcome [7]: inactive | outcome [12]: inactive | outcome [13]: inactive | outcome [11]: inactive | outcome [14]: inactive

CC(C)CO
outcome [1]: inactive | outcome [2]: inactive | AC50 [3]: 0.224 µM (active) | outcome [4]: inactive | outcome [5]: inactive | outcome [6]: inactive | outcome [8]: inactive | outcome [15]: inactive | outcome [16]: inactive | outcome [10]: inactive | outcome [17]: inactive

CC(CC=O)CC(C)(C)C (centres undefined)
outcome [1]: inactive | outcome [2]: inactive | outcome [3]: inactive | outcome [4]: inactive | outcome [5]: inactive | outcome [6]: inactive | outcome [7]: inactive | outcome [8]: inactive | outcome [9]: inactive | outcome [16]: inactive | outcome [11]: inactive | outcome [14]: inactive

O=C(Cl)c1ccc(C(=O)Cl)cc1
outcome [1]: inactive | outcome [2]: inactive | outcome [3]: inactive | outcome [4]: inactive | outcome [5]: inactive | outcome [6]: inactive | outcome [7]: inactive | outcome [8]: inactive | outcome [15]: inactive | outcome [9]: inactive | outcome [13]: inactive | outcome [11]: inactive | outcome [14]: inactive

CCCCCCCCCCCCc1ccc(O)cc1
outcome [1]: inactive | outcome [2]: inactive | outcome [3]: inactive | outcome [4]: inactive | AC50 [5]: 0.0847 µM (active) | outcome [6]: inactive | outcome [7]: inactive | outcome [8]: inactive | outcome [15]: inactive | outcome [12]: inactive | outcome [9]: inactive | AC50 [16]: 15.1 µM (active) | outcome [17]: inactive | outcome [13]: inactive | outcome [11]: inactive | outcome [14]: inactive

CCCCC/C=C\C/C=C\CCCCCCCC(=O)O
outcome [1]: inactive | AC50 [2]: 100 µM (active) | outcome [3]: inactive | outcome [4]: inactive | outcome [5]: inactive | AC50 [6]: 147 µM (active) | outcome [7]: inactive | outcome [12]: inactive | outcome [10]: inactive | outcome [14]: inactive

CCOC(=O)c1ccc(C)cc1
outcome [1]: inactive | outcome [2]: inactive | outcome [3]: inactive | outcome [4]: inactive | outcome [5]: inactive | outcome [18]: inactive | outcome [6]: inactive | outcome [9]: inactive | outcome [16]: inactive | outcome [10]: inactive | outcome [17]: inactive | outcome [11]: inactive | outcome [14]: inactive

Oc1ccc(/C=C/c2cc(O)cc(O)c2)cc1
AC50 [1]: 27.3 µM (active) | outcome [2]: inactive | outcome [3]: inactive | outcome [4]: inactive | AC50 [5]: 6 µM (active) | outcome [6]: inactive | outcome [8]: inactive | outcome [12]: inactive | outcome [9]: inactive | outcome [16]: inactive | outcome [10]: inactive | outcome [17]: inactive | AC50 [11]: 74.6 µM (active) | outcome [14]: inactive

CCCCCCC=O
outcome [1]: inactive | outcome [2]: inactive | outcome [3]: inactive | outcome [4]: inactive | AC50 [5]: 19 µM (active) | outcome [6]: inactive | outcome [7]: inactive | outcome [16]: inactive | outcome [13]: inactive | outcome [11]: inactive | outcome [14]: inactive

Oc1ccccc1Cc1ccccc1O
AC50 [1]: 37.9 µM (active) | outcome [2]: inactive | outcome [3]: inactive | AC50 [4]: 133 µM (active) | AC50 [5]: 18.1 µM (active) | AC50 [6]: 144 µM (active) | outcome [7]: inactive | outcome [8]: inactive | outcome [15]: inactive | outcome [9]: inactive | outcome [17]: inactive | outcome [14]: inactive
